Compound activity from PubChem.
Most compounds without a hit are left out; they make up all but 8.1% or so of the library.
Sfp PPTase inh: inhibitors of Bacillus subtilis Sfp phosphopantetheinyl transferase; Q9F4F7; Biochemical Sfp PPTase activity, qHTS; Potency, µM, without a hit: largest response in the series, negative = inhibition, most hits filed as inhibitors; 310,000 tested, 3.5% active;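 further: the enzyme is Sfp with the accession as filed and its product quenches rhodamine fluorescence; 0% = enzyme reaction without inhibitor and -100% = no enzyme wells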
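Fluorescence-quenching assay with 15 nM Sfp, 5 uM rhodamine-CoA and 12.5 uM BHQ-2-labelled ybbR peptide in pH 7.6 Hepes/MgCl2 buffer. Enzyme was pre-incubated with compound for 15 min at room temperature. Rate was taken from the 30-min fluorescence change (525/598 nm).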
RORg inh: inhibitors of mouse ROR gamma transcriptional activity. Potency, µM (highest dose often 53.6 µM), without a hit: at the top dose activity change, negative = inhibition, usual class: inhibitors. AID 2551. 310,000 tested, 5.4% active. Drosophila S2 Gal4-RORgamma UAS-luciferase reporter, 20 h; further: on the % scale 0 is the no-effect control and ±100 the full control effect; nearly all actives have a fitted effect of over 60% in size
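Luciferase reporter read in Schneider cells carrying Gal4-RORγ (mouse) and UAS-Photinus luciferase; cells given compound 1 h before 700 uM copper sulfate induction, then incubated 20 h at ambient temperature.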
Epigenetic reg: epigenetic control regulation, reporter derepression | murine LDR cells, GFP reporter derepression, 30 h | Potency, µM (top dose mostly 53.9 µM), for the others: at the top dose GFP activation, actives largely listed as activators | 280,000 tested, 0.2% active; further: % of control where 0% means no effect; nearly all actives have a fitted effect of over 60% in size
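Murine LDR cells carrying a silenced, genomically integrated CMV-driven GFP reporter were exposed to compound for 30 hours at 37 C. After PBS washes, GFP-positive cells (20–120 um objects) were counted by laser-scanning microplate cytometry.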
ClpP mod: qHTS Assay for Activators of ClpP; 340,000 tested, 1.9% active; purified B. subtilis ClpP, FRET peptide cleavage, 20 min; ATP-dependent Clp protease proteolytic subunit (Bacillus subtilis (strain 168)), P80244; Potency, µM (top dose mostly 57.5 µM), inactives show top-dose activity change, negative = active; active means well fitted falling curve with a large enough effect; inconclusive means small, poorly fitted or top-dose-only effect; inactive means no such curve, though single readings can be large or run the other way; further: the source files actives as falling curves though it sought activators and does not explain the sign; nearly all actives have a fitted effect of over 65% in size
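ClpP 10 microg/mL final, pH 8 Tris/KCl buffer with BSA, glycerol, Tween-20; compound pinned in; FRET-FV substrate; RT 20 min; Ex320/Em430; ΔFRET vs ADEP 5.8 microM, DMSO, no enzyme.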
PINK1 expr mod: PINK1 expression modulation. PINK1 immunofluorescence, high-content cytometry, 24 h. Potency, µM (titrated, usually from 76.6 µM), without a hit: at the top dose activation (PINK1 increase), most hits filed as activators. 410,000 tested, 0.2% active; active means well fitted activation curve with a large enough effect; inconclusive means small, poorly fitted or top-dose-only effect; cell line not stated here; further: % of control where 0% means no effect; nearly all actives have a fitted effect of over 65% in size
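PINK1 protein, normally rapidly degraded, was detected by immunofluorescence after 24 hour compound treatment of a stable cell line. Titration data (5 concentrations) came from laser-scanning cytometry, with CCCP-treated wells as controls.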
VP16 counter: inhibits Gal4-VP16 luciferase reporter, ROR gamma counter-screen. Drosophila S2 Gal4-VP16 UAS-luciferase, luminescence, 20 h. Potency, µM (titrated, usually from 53.6 µM), without a hit: top-dose activity, negative = inhibition, hits mostly inhibitors. 310,000 tested, 3.5% active. AID 2546;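 further: Gal4-VP16 expression switched on by copper sulfate through the metallothionein promoter; on the % scale 0 is the no-effect control and ±100 the full control effect; nearly all actives have a fitted effect of over 50% in size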
Active calls of the source: *; ? = inconclusive; / = not tested or not shown; [ ] = dose if it differs, or a comment. Unless noted, the call rests on the fitted dose curve; in most records, active means well fitted curve in the direction sought with a large enough effect; inconclusive means small, poorly fitted or top-dose-only effect, or another doubt; inactive means no such curve, though single readings can be large; an effect the other way counts as inactive or inconclusive. Potency means the concentration at half of the fitted maximal effect.

SMILES | Sfp PPTase inh | RORg inh | Epigenetic reg | ClpP mod | PINK1 expr mod | VP16 counter
O=C(CSc1nccc(=O)[nH]1)N1N=C2/C(=C/c3ccco3)CCCC2C1c1ccco1 (stereo not drawn) | 10µM* | -3.9% | -1.4% | / | -0.2% | 3.6%
CCC1(C)Cc2c(sc3nc(SC)n(-c4ccc(C)cc4)c(=O)c23)CO1 (stereo not drawn) | / | / | -2.5% | -3.9% | 1.5% | /
CCn1cc(S(=O)(=O)c2cc(C)cc(C)c2)c(=O)c2cc(F)c(N3CCCCC3)cc21 | / | / | -1.2% | ? | 3.5% | /
CC(C)C[C@H](NC(=O)[C@H]1O[C@@H]1C(=O)O)C(=O)NCCCCN=C(N)N | 9.7% | 0.6% | / | / | / | -2.0%
COCc1cc(=O)[nH]c(Nc2nc3ccc(C)cc3o2)n1 | -22.7% | 4.47µM* | 16.1% | 1.1% | -0.4% | 3.16µM*
CC(C)c1ccc(NC(=O)c2cc(S(=O)(=O)NCc3ccccc3Cl)ccc2F)cc1 | / | / | 14.1% | -5.4% | ? | /
Cn1c(=O)c(NCCO)c2c3c(cccc31)C(=O)c1ccccc1-2 | 1.7% | -8.8% | 8.2% | 0.6% | 0.3% | -10.2%
Cc1ccc(S(=O)(=O)NC2(C(=O)O)CCCC2)cc1 | / | / | / | 35.5µM* | -3.1% | /
CC(C)NCC(O)Cn1c2c(c3ccccc31)CCc1c-2cnn1-c1ccccc1 (stereo not drawn) | ? | ? | 1.0% | 8.91µM* | -6.1% | ?
O=C(O)CCCCCN1C(=O)/C(=C/c2ccncc2)SC1=S | -14.4% | 11.2µM* | -0.9% | 1.2% | 8.5% | 10µM*
Cc1nn(CC(=O)N2CCC(C)CC2)c(=O)c2cc3sccc3n12 | / | / | 0.0% | -20.1% | -2.4% | /
C=C(C)CNC(=S)N/N=C1\CCCCc2ccccc21 | 2.3% | 1.41µM* | 1.7% | / | 0.3% | 1.78µM*
CCOc1ccc(NC(=O)c2cc(=O)c3cc(CC)ccc3o2)cc1 | / | / | ? | 1.3% | 1.2% | /
Oc1cc(-c2nc3ccccc3s2)cc2c1OCCN(Cc1cccn1-c1nccs1)C2 | / | / | / | / | 1.5% | /
COc1cccc(-n2cc(C(=O)Oc3cccc(C(F)(F)F)c3)c3ccccc3c2=O)c1 | / | / | 1.2% | ? | -0.5% | /
Cc1ccc(NC(=O)c2nc[nH]c2C(=O)NCc2ccccc2)cc1 | / | / | / | 38.3% | 10.2% | /
CCc1nnc(NC(=O)CSc2nc3cc4c(cc3cc2CC)OCCO4)s1 | -8.6% | ? | 2.5% | 0.1% | 11.2µM* | ?
O=C(Nc1ccc(Cl)cc1)Nc1nnc(-c2ccncc2)s1 | -11.6% | 19.8%[10 µM] | 0.0% | -12.6% | 7.94µM* | 2.4%
Cc1nnc(NC(=O)CSc2nc3c([nH]c4ccccc43)c(=O)n2-c2ccc(Cl)cc2)s1 | / | / | 2.2% | -14.9% | -3.0% | /
CN(C)CCCNS(=O)(=O)c1ccc(NC2CCCCCC2)c([N+](=O)[O-])c1 | -6.0% | -13.2% | / | / | 4.6% | 20µM*
CCOC(=O)c1c(C)oc2nc(C)nc(NCCc3ccc(OCC)c(OCC)c3)c12 | / | / | -0.2% | -1.2% | -1.0% | /
Cc1ccc(-c2cccc(NC(=O)C3C(C(=O)O)[C@@H]4C=C[C@H]3C4)c2)o1 (stereo partly drawn) | 7.94µM* | 34.8% | ? | -5.0% | 1.7% | -1.0%
CCOc1ccccc1CNc1nc2nc(C)cc(C)n2n1 | / | / | -1.0% | 3.6% | 1.2% | /
Cc1ccccc1NC(=S)NCCC(c1ccccc1)c1ccccc1 | 18.6% | 5.01µM* | 0.0% | 12.6µM* | 20.2% | 12.6µM*
CC(C)(C)c1cc[n+](C2=C([O-])c3ccccc3C(=O)/C2=N\S(=O)(=O)c2cccs2)cc1 | -24.8% | 11.2µM* | 0.5% | -2.4% | -2.7% | 8.91µM*
SMILES | Sfp PPTase inh | RORg inh | Epigenetic reg | ClpP mod | PINK1 expr mod | VP16 counter
COc1ccc(C(=O)NC(=S)N2CCCCC2)cc1 | -4.7% | -20.6% | 3.3% | -2.0% | 11.4%[38.3 µM] | -8.3%
Cc1ccc(OCCN2C(=O)C(=O)c3cc(C)ccc32)cc1 | 6.5% | 40.1% | 5.1% | 0.8% | 5.5% | -6.7%
Oc1ccc(N=Nc2nc(-c3ccccc3)c(-c3ccccc3)[nH]2)cc1 | 16.1% | 12.6µM* | 1.0% | 1.1% | -1.8% | ?
COc1cccc(/C=N/NC(=O)c2c(C)nc3ccc(Cl)cn23)c1O | 31.0% | 3.16µM* | / | / | 0.3% | 3.98µM*
Cc1ccc(Cl)cc1NC(=S)N(Cc1cccnc1)Cc1ccccc1Cl | -13.2% | ? | 1.1% | -6.0% | 0.3% | 25.1µM*
CC(CNC(=O)c1ccc(CSc2nc3ccncc3n2Cc2cccc(F)c2)cc1)c1ccccc1 (stereo not drawn) | / | / | 0.0% | -10.5% | 3.0% | /
FC(F)(F)c1cnc2c(c1)[nH]c(=S)n2-c1ccc(Cl)cc1 | 6.2% | 7.94µM* | / | -9.0% | 39.8µM* | ?
O=C(N/N=C/c1cc(O)ccc1[N+](=O)[O-])c1ccc2c(c1)OCCO2 | 3.0% | 10µM* | 2.0% | / | -1.5% | 8.91µM*
S=C(Nc1ccccc1)N1CCN(C/C=C/c2ccccc2)CC1 | 3.3% | 11.2µM* | 1.1% | / | 1.8% | ?
COc1ccc(C2c3c(n(C)c4ccccc34)C(=O)N2CC(=O)Nc2cc(Cl)ccc2C)cc1 (stereo not drawn) | / | / | 1.6% | ? | -0.5% | /
Cc1nc(-c2ccccc2)c(-c2ccccc2)[nH]1 | 1.9% | ? | -1.0% | 25.1µM* | 0.0% | -4.1%
Cc1cc(=O)[nH]c(N/N=C/c2ccc(O)c(O)c2)n1 | ? | -21.8% | / | / | 1.5% | -13.9%
COc1ccc(C(C[N+](=O)[O-])c2c(-c3ccccc3)cc3ccccn23)cc1OC (stereo not drawn) | -28.1% | 8.91µM* | 0.0% | 52.1% | 8.9% | ?
COc1ccc(OCC(=O)Nn2c(-c3ccc(OC)cc3)nc3ccccc3c2=O)cc1 | 1.5% | ? | 0.0% | -2.2% | -0.9% | 10µM*
CC(C)(C)c1ccc(OCc2ccc(C(=O)NCc3cccnc3)o2)cc1 | ? | ? | -3.5% | 0.2% | 0.6% | 1.41µM*
CCc1ccc(Nc2n[n+](-c3ccccc3)c(-c3ccc(SC)cc3)s2)cc1 | 5.6% | 8.0% | / | -5.5% | 35.5µM* | -0.7%
COc1ccccc1CNc1ccc(-c2nc(-c3ccccn3)no2)cc1[N+](=O)[O-] | / | / | 4.2% | -2.0% | 0.6% | /
COc1ccc(C2Nc3ccccc3C(=O)N2Cc2ccco2)cc1COc1ccccc1F (stereo not drawn) | -5.6% | -12.3% | 0.8% | 14.1µM* | 3.5% | 5.2%
